This note sets out measurements from PubChem BioAssay (NCATS).

For experiment [1], the target named is Cytochrome P450 3A4 (Homo sapiens) (UniProt P08684). Briefly: qHTS Assay for Inhibitors and Substrates of Cytochrome P450 3A4 (AID 884; active means well fitted curve in the direction sought with a large enough effect; an effect the other way counts as inactive or inconclusive; further: potency means the concentration at half of the fitted maximal effect; nearly all actives have a fitted effect of over 50% in size). A digest of the protocol: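 Luminescent readout of luciferin produced by CYP3A4 (20 nM) dealkylation of Luciferin-PPXE, 25 uM (its KM). NADPH-driven reaction ran 60 min at RT after 10 min compound preincubation; data scaled to 57 uM ketoconazole as 100% inhibition.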
Chain of Cytochrome P450 3A4 (Homo sapiens) (P08684 whole entry, looked up): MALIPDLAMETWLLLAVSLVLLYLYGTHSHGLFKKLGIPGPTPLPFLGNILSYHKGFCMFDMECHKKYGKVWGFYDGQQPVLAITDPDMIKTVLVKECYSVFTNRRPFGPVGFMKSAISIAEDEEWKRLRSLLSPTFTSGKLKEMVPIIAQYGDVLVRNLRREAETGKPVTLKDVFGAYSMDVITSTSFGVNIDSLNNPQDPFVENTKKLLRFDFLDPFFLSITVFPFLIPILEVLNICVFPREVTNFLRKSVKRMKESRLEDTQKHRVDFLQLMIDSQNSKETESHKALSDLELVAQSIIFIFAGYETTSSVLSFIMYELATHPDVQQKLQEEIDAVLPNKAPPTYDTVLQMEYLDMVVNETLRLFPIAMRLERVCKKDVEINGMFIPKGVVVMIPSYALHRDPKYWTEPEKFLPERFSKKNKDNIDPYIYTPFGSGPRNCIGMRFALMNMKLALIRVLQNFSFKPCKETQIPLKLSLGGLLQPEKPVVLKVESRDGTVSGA
In general terms: Quantitative high-throughput screening tests each substance at several concentrations.

The target is the same in experiment [2]. Briefly: qHTS Assay for Activators of Cytochrome P450 3A4 (AID 885; active means well fitted curve in the direction sought with a large enough effect; an effect the other way counts as inactive or inconclusive; further: nearly all actives have a fitted effect of over 65% in size). The gist of the method: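 Luminescent readout of luciferin formed from 25 uM Luciferin-PPXE (KM level) by 20 nM CYP3A4 in 200 mM KPO4, with 60 min NADPH-driven reaction at room temperature after 10 min compound exposure. Ketoconazole (57 uM) defined 100% inhibition.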
Experiment [3] addresses DNA dC->dU-editing enzyme APOBEC-3G (Homo sapiens) (UniProt Q9HC16). The experiment is described as follows: qHTS for inhibitors of Vif-A3G interactions: Validation (AID 588379; active means well fitted curve in the direction sought with a large enough effect; an effect the other way counts as inactive or inconclusive; further: 0% is about no effect). A digest of the protocol:
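Yellow fluorescence (Ex 488, Em 500-530) of Vif-coexpressing HeLa A3G-eYFP cells, scanned by Acumen cytometer, reports blocked A3G degradation. Cells plated at 700/well overnight at 37 deg C before compound addition, then a further overnight compound incubation at 37 deg C.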

Experiment [4] deals with Androgen receptor (Homo sapiens) (UniProt P10275). The experiment is described as follows: qHTS assay for small molecule agonists of androgen receptor signaling (AID 588515; active means well fitted curve in the direction sought with a large enough effect in the signal ratio, with a control signal flat; the % refers to the signal ratio; further: on the % scale 0 is the no-effect control and ±100 the full control effect). The note with it: AR-UAS-bla HEK293, beta-lactamase ratio, agonist 16 h; activation: hits give high values. A digest of the protocol: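 Stimulation of an AR-responsive β-lactamase reporter in GripTite HEK293 cells was measured after 16 h compound exposure at 37 °C, via CCF4 fluorescence after 2 h RT. EC50 from Hill fits, normalized to R1881 at 30 nM.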
Chain of Androgen receptor (Homo sapiens) (P10275 whole entry, looked up): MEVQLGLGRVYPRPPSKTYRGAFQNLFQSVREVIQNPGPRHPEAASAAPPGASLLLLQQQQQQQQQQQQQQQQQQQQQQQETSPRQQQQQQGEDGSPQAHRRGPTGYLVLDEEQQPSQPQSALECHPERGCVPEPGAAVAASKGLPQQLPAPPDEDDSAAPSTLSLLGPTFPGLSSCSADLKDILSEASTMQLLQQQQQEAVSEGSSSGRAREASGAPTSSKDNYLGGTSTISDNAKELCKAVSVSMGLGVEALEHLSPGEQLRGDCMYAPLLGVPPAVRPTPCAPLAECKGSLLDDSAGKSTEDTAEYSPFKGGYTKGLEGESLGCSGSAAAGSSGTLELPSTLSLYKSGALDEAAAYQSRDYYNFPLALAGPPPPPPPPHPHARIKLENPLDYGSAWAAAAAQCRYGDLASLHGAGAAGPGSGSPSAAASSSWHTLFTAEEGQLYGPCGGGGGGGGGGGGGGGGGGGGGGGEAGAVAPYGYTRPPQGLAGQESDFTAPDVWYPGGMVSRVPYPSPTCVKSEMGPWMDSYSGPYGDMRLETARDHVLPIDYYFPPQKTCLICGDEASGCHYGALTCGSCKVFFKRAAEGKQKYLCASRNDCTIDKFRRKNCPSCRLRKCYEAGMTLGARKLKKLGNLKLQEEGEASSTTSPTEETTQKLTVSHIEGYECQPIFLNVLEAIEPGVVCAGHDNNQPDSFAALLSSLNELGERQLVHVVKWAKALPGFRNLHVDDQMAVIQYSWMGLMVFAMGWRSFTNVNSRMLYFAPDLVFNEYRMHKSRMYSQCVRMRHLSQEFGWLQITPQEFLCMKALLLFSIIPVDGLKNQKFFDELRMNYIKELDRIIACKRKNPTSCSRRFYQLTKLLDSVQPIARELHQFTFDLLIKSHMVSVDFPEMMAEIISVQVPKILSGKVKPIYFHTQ

The target is the same in experiment [5]. The experiment is described as follows: qHTS assay for small molecule antagonists of androgen receptor signaling (AID 588516; active means well fitted curve in the direction sought with a large enough effect in the signal ratio, with a control signal flat, not every such curve was filed as active; the % refers to the signal ratio; further: on the % scale 0 is the no-effect control and ±100 the full control effect). A digest of the protocol:
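Antagonist mode: inhibition of R1881-stimulated (10 nM final) bla reporter in GeneBLAzer AR HEK 293 cells, 16 h at 37C, compounds titrated. IC50 and efficacy from Hill-equation fits of 405/460–530 nm FRET ratios.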

The target of experiment [6] is Bile acid receptor (Homo sapiens) (UniProt Q96RI1). Briefly: qHTS assay for small molecule antagonists of farnesoid X receptor signaling (AID 588526). Further: on the % scale 0 is the no-effect control and ±100 the full control effect. A digest of the protocol:
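Beta-lactamase reporter antagonist mode: HEK293T FXR-UAS-bla cells, titrated compound, CDCA stimulation, 16 h 37 C, CCF4 dye 2 h RT. Data normalized to CDCA 50 uM and DMSO; Hill-fit IC50.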

For experiment [7], the target named is Peroxisome proliferator-activated receptor gamma (Homo sapiens) (UniProt P37231). Briefly: qHTS assay for small molecule agonists of peroxisome proliferator-activated receptor gamma signaling (AID 588536; active means well fitted curve in the direction sought with a large enough effect in the signal ratio, with a control signal flat, not every such curve was filed as active; the % refers to the signal ratio;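 further: 0% = DMSO basal wells and 100% = rosiglitazone at 2 µM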). A digest of the protocol: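 This is an agonist-mode beta-lactamase reporter assay in HEK293 PPAR-gamma-UAS-bla cells with 1% charcoal/dextran FBS. Compound titrations ran 16 h at 37 C before CCF4 detection. EC50 and efficacy are Hill fits scaled to 2 uM rosiglitazone (100%) and DMSO basal.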
Chain of Peroxisome proliferator-activated receptor gamma (Homo sapiens) (P37231 whole entry, looked up): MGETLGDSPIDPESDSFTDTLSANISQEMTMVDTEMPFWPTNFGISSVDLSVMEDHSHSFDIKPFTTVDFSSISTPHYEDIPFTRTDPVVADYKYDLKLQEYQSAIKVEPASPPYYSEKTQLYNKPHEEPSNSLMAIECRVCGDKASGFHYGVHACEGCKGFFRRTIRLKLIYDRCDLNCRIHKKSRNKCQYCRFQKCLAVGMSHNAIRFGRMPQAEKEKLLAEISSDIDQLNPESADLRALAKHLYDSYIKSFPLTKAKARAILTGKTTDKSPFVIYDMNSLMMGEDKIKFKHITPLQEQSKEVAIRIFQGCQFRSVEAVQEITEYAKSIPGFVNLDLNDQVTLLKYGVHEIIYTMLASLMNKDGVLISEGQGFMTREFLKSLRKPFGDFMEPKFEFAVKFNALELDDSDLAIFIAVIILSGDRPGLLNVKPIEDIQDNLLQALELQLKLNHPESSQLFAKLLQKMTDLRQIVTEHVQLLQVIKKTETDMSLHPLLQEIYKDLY

Experiment [8] deals with Vitamin D3 receptor (Homo sapiens) (UniProt P11473). The experiment is described as follows: qHTS assay for small molecule antagonists of vitamin D receptor signaling (AID 588541).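 Further: receptor activated by calcitriol during compound treatment; series mostly up to about 77 µM; on the % scale 0 is the no-effect control and ±100 the full control effect.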 The gist of the method: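 Antagonist-mode beta-lactamase reporter assay: HEK293T VDR-UAS-bla cells were exposed to titrated compound alongside 1-alpha,25-dihydroxyvitamin D3 at 3 nM final for 16 h. Values were normalized to the 50 nM agonist control and DMSO basal, with IC50 and efficacy from Hill equation fits.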
Chain of Vitamin D3 receptor (Homo sapiens) (P11473 whole entry, looked up): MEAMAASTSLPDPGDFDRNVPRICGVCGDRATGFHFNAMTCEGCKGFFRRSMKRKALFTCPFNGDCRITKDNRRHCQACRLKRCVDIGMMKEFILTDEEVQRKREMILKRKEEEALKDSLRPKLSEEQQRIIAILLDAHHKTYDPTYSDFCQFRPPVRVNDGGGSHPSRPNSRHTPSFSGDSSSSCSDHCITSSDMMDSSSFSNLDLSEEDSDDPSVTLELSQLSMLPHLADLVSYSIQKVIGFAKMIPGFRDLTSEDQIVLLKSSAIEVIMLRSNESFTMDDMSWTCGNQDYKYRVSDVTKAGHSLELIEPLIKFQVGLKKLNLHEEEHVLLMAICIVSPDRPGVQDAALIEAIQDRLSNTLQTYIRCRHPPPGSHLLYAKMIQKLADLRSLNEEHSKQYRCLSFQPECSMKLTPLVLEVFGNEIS

Experiment [9] in a line: qHTS assay for small molecule agonists of the antioxidant response element (ARE) signaling pathway (AID 651741; active means well fitted activation curve with a large enough effect in the signal ratio; the % refers to the signal ratio; further: potency means the concentration at half of the fitted maximal effect; on activation: % of control where 0% means no effect). The gist of the method: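 Beta-lactamase reporter under ARE control in HepG2 cells, 2,000 per well, was induced by 16 h compound treatment at 37 C. Read-out was fluorescence from LiveBLAzer B/G FRET substrate after 2 h at room temperature.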
The nature of experiment [10]: qHTS assay for small molecule activators of the p53 signaling pathway (AID 651743; active means well fitted activation curve with a large enough effect in the signal ratio, not every such curve was filed as active; the % refers to the signal ratio; further: series mostly up to about 92 µM; % of control where 0% means no effect). The settings on record: HCT-116 p53RE-bla, beta-lactamase FRET ratio, 16 h; activation: hits give high values. The gist of the method: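 After 16 hours compound treatment at 37 C, HCT-116 cells stably expressing p53RE-driven beta-lactamase were loaded with LiveBLAzer B/G FRET substrate for 2 hours at room temperature. Fluorescence intensity served as the p53 activation read-out.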

The target in experiment [11] is Peroxisome proliferator-activated receptor gamma (Homo sapiens) (UniProt P37231). The experiment is described as follows: qHTS assay for small molecule antagonists of peroxisome proliferator-activated receptor gamma signaling (AID 588537; active means well fitted inhibition curve with a large enough effect in the signal ratio, with a control signal flat, not every such curve was filed as active; the % refers to the signal ratio;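 further: reporter cells co-stimulated with 50 nM rosiglitazone agonist during compound treatment; % of control where 0% means no effect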). The gist of the method: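 Antagonist-mode β-lactamase reporter screen run as a titration series. HEK293 PPARγ-UAS-bla cells are stimulated with rosiglitazone (50 nM final) for 16 h, then CCF4 is read at 460/530 nm. Data are scaled between DMSO and rosiglitazone and fitted to the Hill equation.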

The target of experiment [12] is Vitamin D3 receptor (Homo sapiens) (UniProt P11473). Briefly: qHTS assay for small molecule agonists of vitamin D receptor signaling (AID 588543).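 Further: 0% = DMSO basal and 100% = reference agonist control.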 The gist of the method:
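Agonist-mode beta-lactamase reporter: HEK293T VDR-UAS-bla cells in charcoal-stripped 2% FBS, compound series 16 h 37 C, CCF4 2 h RT. EC50 from Hill fit, scaled against DMSO and 50 nM calcitriol control.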

Experiment [13] addresses Thyroid hormone receptor beta (Homo sapiens) (UniProt P10828). The experiment is described as follows: qHTS assay for small molecule antagonists of thyroid hormone receptor beta signaling (AID 588547; active means well fitted inhibition curve with a large enough effect in the signal ratio, with a control signal flat, not every such curve was filed as active; the % refers to the signal ratio). The note with it: TR-UAS-bla HEK293, beta-lactamase ratio, antagonist mode, 18 h. A digest of the protocol: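 Inhibition of T3-driven (0.4nM final) beta-lactamase reporter activity was measured over 0.59 nM to 92 uM compound after 18 h at 37 C. The cells were GripTite HEK293 TR-UAS-bla in charcoal/dextran-stripped serum, with CCF4 ratio read-out and IC50 from Hill fits.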

Values without a mark were called inactive. Inconclusive results are not listed. Calls of active or inactive are those of the source. Unless noted, the call rests on the fitted dose curve.

Chain of Thyroid hormone receptor beta (Homo sapiens) (P10828 whole entry, looked up): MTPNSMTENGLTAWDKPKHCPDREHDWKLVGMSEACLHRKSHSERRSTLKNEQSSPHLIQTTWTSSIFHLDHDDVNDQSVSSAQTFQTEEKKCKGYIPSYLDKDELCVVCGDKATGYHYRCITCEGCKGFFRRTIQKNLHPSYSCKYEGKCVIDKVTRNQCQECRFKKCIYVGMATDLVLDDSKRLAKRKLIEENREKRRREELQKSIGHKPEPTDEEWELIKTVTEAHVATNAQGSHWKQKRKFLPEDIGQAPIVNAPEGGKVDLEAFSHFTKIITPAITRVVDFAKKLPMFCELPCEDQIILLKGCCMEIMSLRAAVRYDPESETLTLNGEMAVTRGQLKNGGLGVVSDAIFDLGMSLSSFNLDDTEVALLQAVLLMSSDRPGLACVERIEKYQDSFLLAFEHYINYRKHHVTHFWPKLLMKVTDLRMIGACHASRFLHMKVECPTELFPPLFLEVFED
Chain of Bile acid receptor (Homo sapiens) (Q96RI1 whole entry, looked up): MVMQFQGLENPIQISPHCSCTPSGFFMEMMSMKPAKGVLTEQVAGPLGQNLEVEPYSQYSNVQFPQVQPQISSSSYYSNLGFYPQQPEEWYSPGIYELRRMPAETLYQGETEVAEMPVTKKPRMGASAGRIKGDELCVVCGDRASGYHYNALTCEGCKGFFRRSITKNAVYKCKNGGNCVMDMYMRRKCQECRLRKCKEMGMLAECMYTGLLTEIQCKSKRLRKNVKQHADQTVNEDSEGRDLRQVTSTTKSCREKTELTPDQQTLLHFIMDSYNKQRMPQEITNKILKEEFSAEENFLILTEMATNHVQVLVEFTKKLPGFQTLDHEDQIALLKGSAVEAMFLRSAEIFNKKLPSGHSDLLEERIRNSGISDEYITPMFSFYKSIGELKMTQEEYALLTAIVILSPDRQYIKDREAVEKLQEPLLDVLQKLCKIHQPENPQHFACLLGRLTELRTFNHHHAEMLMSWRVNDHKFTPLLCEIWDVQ
Chain of DNA dC->dU-editing enzyme APOBEC-3G (Homo sapiens) (Q9HC16 whole entry, looked up): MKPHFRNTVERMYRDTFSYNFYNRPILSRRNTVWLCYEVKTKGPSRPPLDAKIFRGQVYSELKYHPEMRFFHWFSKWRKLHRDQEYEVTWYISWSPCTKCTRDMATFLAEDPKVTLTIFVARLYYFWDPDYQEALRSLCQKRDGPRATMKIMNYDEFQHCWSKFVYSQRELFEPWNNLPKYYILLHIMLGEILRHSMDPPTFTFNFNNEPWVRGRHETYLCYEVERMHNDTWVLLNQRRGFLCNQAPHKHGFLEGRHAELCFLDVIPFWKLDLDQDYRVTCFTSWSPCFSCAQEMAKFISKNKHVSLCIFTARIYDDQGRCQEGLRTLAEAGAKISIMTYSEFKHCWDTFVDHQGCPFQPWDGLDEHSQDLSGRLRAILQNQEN

Consider `CC(C)=CCC/C(C)=C\COc1c2ccoc2cc2oc(=O)ccc12`, for which, in [1], the Potency was 0.794 µM (active). Besides, the Potency entry in experiment [2] and in [3] was “inactive” throughout.
On to `COc1cc2c(Cc3c4c5c(cc(OC)c(OC)c5c5c(OC)c(OC)ccc35)CCN4C)c3c4c(cc(OC)c(OC)c4c2cc1OC)CCN3C`, for which the Potency result in experiment [2] and in experiment [3] was “inactive” in each case.
Take `Cc1ccc(C(=O)c2ccccc2)cc1`: the activation in [4] was 1.33%; in [10] it was 3.79%. The compound was classed as inactive in experiment [5] and in experiment [7]. The Potency result in experiment [6], in experiment [8] and in [9] was “inactive” in each case.
Consider `CC(=O)c1c(O)c(C)c(O)c2c1OC1=CC(=O)C(C(C)=O)C(=O)[C@@]12C` (some centres not stated), for which the Potency result in [2] and in experiment [3] was “inactive” throughout.
Take `COC(=O)c1ccccc1S(=O)(=O)NC(=O)Nc1nc(OC(F)F)cc(OC(F)F)n1`: the activation in [4] was -5.06%; in [10], -4.45%. The outcome in experiment [5], in experiment [7] and in experiment [12] was inactive. The Potency entry in experiment [6], in experiment [11], in experiment [8] and in experiment [9] was “inactive” in each case.
As to `COC(=O)c1cccc(C)c1S(=O)(=O)NC(=O)Nc1nc(OCC(F)(F)F)nc(N(C)C)n1`, the activation in experiment [4] was 3.18%. Besides, the call in [5], in experiment [7] and in [12] was inactive. Besides, the Potency entry in experiment [6], in experiment [8] and in experiment [9] was “inactive” in each case. In addition, the activity change % (negative = inhibition) in [13] was 11.3%.
For `CCCC/C=C\CCCCCCCCO`, the figures for the activation in experiment [4] and in [10] were 1.62% and 0.706%, respectively. The result in [5], in [7] and in experiment [12] was inactive. The Potency result in experiment [6], in experiment [11], in experiment [8] and in [9] was “inactive” throughout. Moreover, the activity change % (negative = inhibition) in [13] is 3.63%.
`CCc1cccc(C)c1N(C(=O)CS(=O)(=O)O)[C@@H](C)COC`: the activation is -2.5% in experiment [4] and 3.16% in experiment [10]. Also, the compound was called inactive in experiment [5], in [7] and in experiment [12]. Further, the Potency result in [11], in experiment [8] and in experiment [9] was “inactive” in each case. In addition, in [13], the activity change % (negative = inhibition) is -18.4%.
`Cc1cc(=O)cc2oc3cc(N)c(-c4c(C)cc(O)cc4O)c(C)c3nc1-2`: the Potency result in [2] and in [3] was “inactive” in each case.
For the compound `COc1ccc(-c2coc3ccc(OC4OC(COC(C)=O)C(OC(C)=O)C(OC(C)=O)C4OC(C)=O)c(OC(C)=O)c3c2=O)cc1` (configuration not stated), the Potency result in experiment [2] and in experiment [3] was “inactive” throughout.
As for `CC[C@@H]1CN2CCc3cc(OC)c(OC)cc3[C@@H]2C[C@@H]1C[C@H]1NCCc2cc(OC)c(OC)cc21`, the Potency entry in experiment [2] and in [3] was “inactive” in each case.
With `Cc1ccc(N=Nc2c(O)ccc3ccccc23)c(C)c1`, in experiment [4], the activation was -2.14%. For the same compound, the compound was classed as inactive in experiment [5] and in experiment [12]. Also, the Potency result in [6] and in experiment [11] was “inactive” in each case. The activity change % (negative = inhibition) in experiment [13] is 9.11%. In [9], the Potency is 7.7 µM (active).
`CCCCCCCCCCCCCCN`: the activation in experiment [4] was 2.33%; in experiment [10], 2.13%. Also, the compound was called inactive in experiment [5], in experiment [7] and in [12]. The Potency entry in [6], in experiment [11] and in experiment [9] was “inactive” throughout.
As to `C=C1C(=O)O[C@@H]2C3OC3(C)CC/C=C(\C)CC[C@@H]12` (some centres not stated), the Potency result in experiment [2] and in experiment [3] was “inactive” in each case.
For the compound `CCCCCCCCCC(C)=O`, the activation in experiment [4] was -3.13%; in [10], -2.23%. The compound was classed as inactive in [5], in experiment [7] and in experiment [12]. In addition, the Potency entry in experiment [11], in [8] and in experiment [9] was “inactive” in each case. Moreover, in [13], the activity change % (negative = inhibition) is -10.7%.
